Source: PubChem (several laboratories)
CYP2C9 act = activators of human CYP2C9; P11712; recombinant CYP2C9, luciferin-H conversion, luminescence; active compounds read high; factor 1 = untreated enzyme, 0 = blocked; activation factor at 5 µM; 96,000 compounds, 1.4% hits;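 active = activation factor of 2 or more for CYP2C9 at a 5 µM dose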
Target sequence (P11712 whole entry, looked up): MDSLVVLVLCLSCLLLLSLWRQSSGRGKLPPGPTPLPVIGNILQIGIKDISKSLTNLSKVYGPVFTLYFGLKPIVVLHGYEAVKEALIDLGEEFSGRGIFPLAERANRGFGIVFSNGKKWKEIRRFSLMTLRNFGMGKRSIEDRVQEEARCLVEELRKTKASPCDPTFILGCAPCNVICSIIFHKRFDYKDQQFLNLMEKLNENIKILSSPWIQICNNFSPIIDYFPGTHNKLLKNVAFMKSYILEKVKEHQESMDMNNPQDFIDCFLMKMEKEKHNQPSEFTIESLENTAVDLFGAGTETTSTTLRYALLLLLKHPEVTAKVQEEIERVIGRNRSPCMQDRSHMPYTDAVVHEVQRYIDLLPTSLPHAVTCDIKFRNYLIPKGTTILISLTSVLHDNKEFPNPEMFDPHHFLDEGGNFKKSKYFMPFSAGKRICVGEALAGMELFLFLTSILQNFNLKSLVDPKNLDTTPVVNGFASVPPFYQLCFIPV
CYP2C19 act = increases human CYP2C19 enzyme activity; P33261; recombinant CYP2C19, luciferin-H EGE luminescence; active compounds read high; 0 = fully inhibited enzyme, 1 = untreated enzyme; activation factor at 5 µM; 96,000 tested, under 10 active; AID 1025;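 active = activation factor of at least 2 at 5 µM in the primary screen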
EphB4 ephrin blk = blocks human EphB4 binding to ephrin-B2. inhibition, % at 7 µM. EphB4 LBD / TNYL-RAW-Alexa532 peptide, fluorescence polarization. AID 720. P54760. 97,000 compounds, 0.15% hits;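 active = inhibition above the screen-wide mean inhibition plus 3 SD, cut at about 15% in these data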
CYP2C19 inhib = inhibitors of human CYP2C19 | 96,000 compounds, 21% hits | P33261 | AID 778 | inhibition, % at 5 µM | CYP2C19 Supersomes, luciferin-H EGE luminescence, 30 min;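 active = CYP2C19 inhibition above a set limit at 5 µM in the primary screen, cut at about 50% in these data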
CYP2C9 inhib = blocks human cytochrome P450 2C9 | P11712 | CYP2C9 Supersomes, luciferin-H conversion, luminescence | inhibition, % at 5 µM | 96,000 compounds, 20% hits | AID 777;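 active = blocking of liver enzyme CYP2C9 beyond about 50% at 5 µM, limit read from the data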
A number is an active result; n = inactive; x = no result given. The list is not random: actives were taken first. Their share in the collection is about 27%.

SMILES | CYP2C9 act | CYP2C19 act | EphB4 ephrin blk | CYP2C19 inhib | CYP2C9 inhib
COc1ccc(-n2c(-c3ccccc3)cc3c2CCCC3=O)cc1 | n | n | n | 75.5 | n
COC(=O)C1=C(C)N(C)C(=O)/C1=C\c1ccco1 | n | n | n | n | n
CN1CCN(S(=O)(=O)c2ccc(NC(=O)Nc3cccc(Cl)c3)cc2)CC1 | n | n | n | n | n
COC(=O)C(NC(=O)c1ccc(F)cc1)(Nc1ncc(S(=O)(=O)c2ccc([N+](=O)[O-])cc2)s1)C(F)(F)F (stereo not drawn) | n | n | n | 50 | 88
O=C(Nc1nc(-c2ccc(Cl)cc2)cs1)c1cccnc1 | n | n | n | 61 | n
OCC#CCSc1nnc(-c2ccccc2Br)o1 | n | n | n | n | n
Cc1ccccc1C(=O)N1CCN(c2ccccn2)CC1 | x | x | n | x | x
Cn1c(=O)c2c(nc(CN3CCC(C(N)=O)CC3)n2Cc2c(F)cccc2Cl)n(C)c1=O | n | n | n | n | n
Cc1cc(C)cc(NC(=O)C2CCCN(S(=O)(=O)c3cnc[nH]3)C2)c1 (stereo not drawn) | n | n | n | 80.9 | 92.9
CC1(C)CC(=O)c2cc(C(=O)N3CCCC(C)(C)C3)c(=O)n(-c3ccccc3)c2C1 | n | n | n | n | n
CCC(=O)c1cc(F)c(N2CCN(C(=O)Cc3ccccc3)CC2)cc1C | n | n | n | 85 | 84
Cc1cc(C)c(S(=O)(=O)Nc2cccnc2)c(C)c1 | n | n | x | n | n
O=C(Nc1cccc(Cl)c1)c1ccncc1 | n | n | n | 68 | n
COc1ccc(NC(=O)CN(C)S(=O)(=O)c2ccc(Cl)cc2)c([N+](=O)[O-])c1 | n | n | n | n | n
CCOc1ccc(-c2csc(C3COc4ccccc4O3)n2)cc1 (stereo not drawn) | x | x | n | x | x
COc1ccc(NS(=O)(=O)c2cccc(-c3nnc4n3CCCCC4)c2)cc1 | n | n | n | n | 82.5
CC(=O)Nc1nnc(SCc2ccc(F)cc2)s1 | n | n | n | n | n
Fc1ccc(Oc2cc(N3CCOCC3)nc(-c3ccccc3)n2)c(F)c1 | n | n | n | n | n
COc1ccc(S(=O)(=O)n2nc(OC(=O)c3cccs3)cc2N)cc1 | n | n | n | n | 73
O=C(Nc1c(C(=O)Nc2ccc3c(c2)OCCO3)cnn1-c1ccccc1Cl)c1ccco1 | n | n | n | n | n
C[C@@H]1C[C@H](Nc2ccccc2)c2ccccc2N1C(=O)c1cccnc1 | n | n | n | 83.9 | n
COc1ccc(/C=C(/C(=O)c2ccc(Cl)cc2Cl)n2cncn2)cc1 | n | n | n | 77.2 | 91.2
COc1ccc(C(c2nnnn2C2CCCC2)N2CCC(C)CC2)cc1 (stereo not drawn) | n | n | n | 82 | 69
Cc1c(NC(=O)C2(c3ccccc3)CCOCC2)c(=O)n(-c2ccccc2)n1C | n | n | n | n | n
CCOC(=O)Cn1c(=O)n(CC(=O)OCC)c2ccccc21 | n | n | n | n | n
SMILES | CYP2C9 act | CYP2C19 act | EphB4 ephrin blk | CYP2C19 inhib | CYP2C9 inhib
CC(C)C(c1nnnn1C1CCCC1)N(C)C1CCCCC1 (stereo not drawn) | n | n | n | n | 51
Cc1ccc(OCCCC(=O)Nc2ccc(N3CCOCC3)cc2)c(C)c1 | n | n | n | n | n
C=CCC(C)(NCc1ccccc1)c1ccccc1 (stereo not drawn) | n | n | n | 62 | n
O=C(CSc1nnc2scc(-c3ccccc3)n12)Nc1ccc2c(c1)OCCO2 | n | n | n | n | 52.9
O=C(Cn1cnc2ccccc2c1=O)N1CCN(c2ccccc2)CC1 | x | x | n | x | x
CCn1c(SCC(=O)c2ccc(C)cc2)nnc1-c1ccoc1C | n | n | n | 98 | n
O=C(Cn1c(CSc2ccccc2)nc2ccccc21)Nc1ccccc1 | n | n | n | 51.4 | 73.5
COc1ccc(CCN(Cc2nc3ccccc3c(=O)[nH]2)C(=O)c2ccco2)cc1 | n | n | n | n | 57
CC(C)n1c(-c2ccc(N(C)C)cc2)nc2ccccc21 | n | n | n | 61.1 | 62.1
CC1(C)Cc2nc3[nH]c(=S)n(-c4ccccc4)c(=O)c3cc2CO1 | x | x | n | x | x
COC(=O)Nc1ccc2c(c1)N(C(=O)CCN1CCOCC1)c1ccccc1S2 | n | n | n | n | n
Cc1ccc(N2C(=S)N=C(Nc3ccccc3C)C23CCOC(C)(C)C3)cc1 (stereo not drawn) | n | n | n | n | 51.1
COC(=O)c1cccc(COC(=O)c2ccc(CS(=O)(=O)c3ccc(C)cc3)cc2)c1 | n | n | n | n | 77
CC1CC(NS(=O)(=O)c2cccs2)CC(C)(C)C1 (stereo not drawn) | n | n | n | 53.0 | n
CN1CCc2cc3c(c4c2C1CC41CCC(=NO)CC1)OCO3 (stereo not drawn) | n | n | n | n | n
Cc1ccc(-n2c(SCC(N)=O)nc3c([nH]c4ccccc43)c2=O)cc1 | n | n | x | n | 78.6
CCOC(=O)Cc1nnc(NC(=O)CSc2nnc3c4ccccc4n(C(C)C)c3n2)s1 | n | n | x | 78 | 98
Cc1ccc(N(Cc2ccco2)C(=O)c2cccc(S(=O)(=O)N(C)C)c2)cc1 | n | n | n | n | n
COc1cccc(C(=O)CSc2nnnn2C)c1 | n | n | n | 72 | n
COc1ccc(C2/C(=C(\O)c3cccc(OC)c3)C(=O)C(=O)N2c2ccccn2)cc1 (stereo not drawn) | n | n | n | n | 68.9
O=C1N=C(N2CCOCC2)S/C1=C1\C(=O)N(Cc2ccccc2)c2ccc(Br)cc21 | n | n | x | n | 62
c1ccc(CC2CCN(C3=Nc4cccc5cccc3c45)CC2)cc1 | n | n | n | 86.7 | n
Cc1ccc(C)c(C(=O)CSc2n[nH]c(C(C)C)n2)c1 | n | n | n | n | n
CCCCNC(=O)CN(C1CCCCC1)S(C)(=O)=O | n | n | n | n | 74
Cc1ccc(NC(=O)c2nc(C)n(-c3ccc([N+](=O)[O-])cc3)n2)cc1 | n | n | n | n | n
SMILES | CYP2C9 act | CYP2C19 act | EphB4 ephrin blk | CYP2C19 inhib | CYP2C9 inhib
Cc1cc(C)cc(N(CC(=O)N2CCOCC2)S(=O)(=O)c2ccccc2)c1 | x | x | n | x | x
Cc1onc(-c2c(Cl)cccc2Cl)c1C(=O)NCCc1ccc(S(N)(=O)=O)cc1 | n | n | n | n | 72.7
Cc1noc(C)c1S(=O)(=O)Nc1ccc(C(=O)N2CCc3ccccc3C2)cc1 | n | n | n | n | 58.9
COc1ccc(-c2ccc(C#N)c(SCC(=O)Nc3sc4c(c3C#N)CCC4)n2)cc1 | n | n | n | n | n
CCSC1=C(C#N)C(c2cccs2)C(C(=O)OC)=C(C)N1 (stereo not drawn) | n | n | n | 87.8 | 90.7
O=C(Cc1cccc2ccccc12)Nc1ccccc1C(=O)O | n | n | n | n | 87.2
COc1ccc(S(=O)(=O)Nc2ccccc2C(=O)OC2CCCN(C)C2)cc1OC (stereo not drawn) | n | n | n | 66 | n
